From PubChem BioAssay (NCI)
The panel holds about 83,000 compounds, 20% with a hit somewhere; the sample as a whole holds those more often.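 Treatment: one concentration, 48 hours, 96-well format. Scoring: percent growth, with anything below 10 considered active.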 Values without a mark were called inactive. Activity calls are given as the source filed them.

Assays:
Assay in all cases: NCI-60 one-dose screen, 48 h (100 = growth as untreated, 0 = no growth, -100 = all killed)
EKVX NSCLC = settings: 10 µM unless noted
SN12C renal = settings: 10 µM unless noted
UO-31 renal = settings: 10 µM unless noted
TK-10 renal = settings: 10 µM unless noted
ACHN renal = settings: 10 µM unless noted
A498 renal = settings: 10 µM
HL-60(TB) leukemia = settings: 10 µM unless noted
CCRF-CEM leukemia = settings: 10 µM unless noted
OVCAR-8 ovarian = settings: 10 µM unless noted
OVCAR-5 ovarian = settings: 10 µM unless noted
OVCAR-4 ovarian = settings: 10 µM unless noted
SK-OV-3 ovarian = settings: 10 µM unless noted
IGROV1 ovarian = settings: 10 µM unless noted
OVCAR-3 ovarian = settings: 10 µM unless noted
HS 578T breast = settings: 10 µM unless noted
CAKI-1 renal = settings: 10 µM unless noted
MOLT-4 leukemia = settings: 10 µM unless noted
SR leukemia = settings: 10 µM unless noted
RPMI-8226 leukemia = settings: 10 µM unless noted

Row | SMILES | growth (EKVX NSCLC) | growth (SN12C renal) | growth (UO-31 renal) | growth (TK-10 renal) | growth (ACHN renal) | growth (A498 renal) | growth (HL-60(TB) leukemia) | growth (CCRF-CEM leukemia) | growth (OVCAR-8 ovarian) | growth (OVCAR-5 ovarian) [%] | growth (OVCAR-4 ovarian) [%] | growth (SK-OV-3 ovarian) | growth (IGROV1 ovarian) | growth (OVCAR-3 ovarian) | growth (HS 578T breast) | growth (CAKI-1 renal) | growth (MOLT-4 leukemia) [%] | growth (SR leukemia) [%] | growth (RPMI-8226 leukemia) [%]
1 | CC(C)[C@]12O[C@H]1[C@@H]1O[C@]13[C@]1(O[C@H]1C[C@H]1c4c(C(=O)c5ccccc5)oc(OC(=O)c5ccccc5)c4CC[C@@]13C)[C@@H]2O | -17.2% (active) | 23.7% | 7.34% (active) | 44% | 10.6% | -49.4% (active) | -46% (active) | -32.5% (active) | 6.13% (active) | 15.2 | 21.3 | 27.3% | -33% (active) | -57.5% (active) | -30.6% (active) |  |  |  | 
2 | NC(=O)c1c(Br)n(C2OC(CO)C(O)C2O)c2ncnc(N)c12 (centres undefined) | -2.28% (active) | 13.4% | 1.86% (active) | 30.4% | 12.1% | -29.9% (active) | -37.2% (active) | -34.4% (active) | 5.8% (active) | 24.4 | 16.1 | -8.9% (active) | -48.3% (active) | -43.3% (active) | -8.41% (active) |  |  |  | 
3 | CCCC(C)C1(CC)C(=O)NC(=O)N(C)C1=O (centres undefined) | 105% |  | 82.3% | 92.6% | 107% | 91.8% | 94.8% | 93.9% | 98.8% | 109 | 108 | 89.3% | 96.6% | 108% | 99.4% | 95.7% | 101 | 95 | 103
4 | CC(=O)/C=C/c1ccc2c(c1)OCO2 |  | 98.1% | 100% | 99.7% | 97.5% | 118% | 104% | 94.1% |  | 106 | 104 | 106% | 118% | 109% | 106% | 91.5% | 103 | 98.3 | 91.5
5 | CN(C)C(=O)Oc1ccc(Br)cc1 |  | 106% | 85.1% | 99.8% | 109% | 117% | 102% | 89.7% | 106% | 106 | 97.7 | 95.8% | 96.7% | 106% | 115% | 95.5% | 102 |  | 106
6 | CC(=O)Oc1ccccc1C(=O)NCCC[Se]C#N | 44.5% | -17.3% (active) | -37.8% (active) | -65.7% (active) | 6.63% (active) |  | 5.1% (active) | 22.9% | -13.9% (active) | 83.3 | 57.2 | 32.6% | 10.8% | -5.3% (active) | 17.1% | 0.654% (active) | 10.7 |  | 91.1
7 | [Au+].[N-]=C=O.c1ccc(CN2[CH-]N(Cc3ccccc3)C(c3ccccc3)=C2c2ccccc2)cc1 | 86.7% | 74% | 74.5% | 104% | 93.2% | 112% |  | 66.8% | 98.9% | 145 | 79.7 | 96.8% | 81.1% | 82.6% | 84.4% |  | 76.1 |  | 63.9
8 | COC(=O)[C@@H](NC(=O)c1cn(CCC2CCCCC2)c2ccccc12)C(C)(C)C | 58.6% | 65.7% | 39.2% | 77.8% | 59.5% | 84.2% | 60% | 72% | 77.7% | 82 | 68.7 | 79.2% | 62.3% | 77.4% | 83.9% |  | 64.3 |  | 64.9
9 | CCOC(=S)S[C@H]1C[C@@H]2[C@H](CC[C@]3(C)C(=O)CC[C@@H]23)[C@@]2(C)CCC(=O)C=C12 | 102% | 93.9% | 97.3% | 100% | 109% | 110% | 101% |  | 100% | 102 | 106 | 108% | 112% | 115% | 108% | 99.6% | 110 | 106 | 
